“And” between values parts separate entries of the source, which are not always exact repeats. Identical values can stand only once. Compounds without any hit were thinned out: in the full panel of roughly 79,000, 15% have a hit. No stated cut-off is given here; in the data, active means growth inhibition above about 70%; inactive means the rest.
Legend:
[1] = NCI Yeast Anticancer Drug Screen. Data for the rad50 strain (AID 155);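 further: 0% = growth of vehicle-only cultures of the same strain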; settings: S. cerevisiae rad50 strain growth inhibition; at 50.0 µM; stronger effect = higher value
How it was run: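 DNA repair mutant yeast, compound exposure, growth read-out; inhibition is taken relative to vehicle.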

[2] = NCI Yeast Anticancer Drug Screen. Data for the mec2-1 strain (AID 157); settings: S. cerevisiae mec2-1 strain, at 50.0 µM, stronger effect = higher value
How it was run: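 Using mec2-1 yeast: add compound, measure growth, express inhibition versus vehicle-treated cultures.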

[3] = NCI Yeast Anticancer Drug Screen. Data for the sgs1 mgt1 strain (AID 161);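 further: 0% = growth of cultures given vehicle only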; settings: S. cerevisiae sgs1 mgt1 strain, at 50.0 µM, stronger effect = higher value
How it was run: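 This yeast growth screen uses a strain with defined DNA-repair lesions; compound-treated growth is compared with vehicle-treated growth.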

[4] = NCI Yeast Anticancer Drug Screen. Data for the cln2 rad14 strain (AID 165);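 further: 0% = growth equal to vehicle treated cultures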; settings: S. cerevisiae cln2 rad14 strain, at 50.0 µM, stronger effect = higher value
How it was run: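 Yeast strain cln2 rad14, bearing defects in cell cycle control and DNA repair, serves as the test system; values reflect growth inhibition compared with vehicle.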

[5] = NCI Yeast Anticancer Drug Screen. Data for the bub3 strain (AID 167); settings: S. cerevisiae bub3 mutant strain, at 50.0 µM, stronger effect = higher value
How it was run: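 In this screen, a yeast mutant lacking normal mitotic checkpoint function is challenged with compound. Relative growth versus vehicle gives the inhibition value.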

[6] = NCI Yeast Anticancer Drug Screen. Data for the mlh1 rad18 strain (AID 175); settings: S. cerevisiae mlh1 rad18 strain growth inhibition; at 50.0 µM; stronger effect = higher value
How it was run: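 Steps: expose repair-defective yeast to compound; measure growth; express inhibition against vehicle-treated controls.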

Measured: growth inhibition

CC(=O)c1c(O)c(C)c(O)c2c1OC1=CC(=O)C(C(C)=O)C(=O)C12C (configuration not stated)
inactive: [1] 30.6% and 28.6% and -0.1% | [2] 21% and 17.2% and -20.2% | [3] 28.4% and 23.8% and -25.1% | [4] 37% and 23.2% and -19.4% | [5] 30.4% and 24.9% and 12.6% | [6] 23.9% and 31.6% and -25.6%

O=C(/C(=N/N(C(=O)c1ccccc1)c1ccccc1)c1ccccc1)c1ccccc1
inactive: [1] 29.4% and 22.2% | [2] 5.2% and -1.9% | [3] 19% and 16.8% | [4] -12.4% and 16.6% | [5] -3.85% and -6.05% | [6] 8.65% and 26.4%

Nc1ccc(C(F)(F)F)cc1[N+](=O)[O-]
inactive: [1] -33.3% and 12.1% | [2] -19.9% and 5.6% | [3] -49.6% and 12.5% | [4] -43.6% and 10.2% | [5] -35.1% and 3.5% | [6] -22.5% and 9.15%

O=C(NC(=O)C(C(=O)c1ccccc1)c1ccccc1)c1ccccc1 (configuration not stated)
inactive: [1] -3.95% and 2.65% | [2] 2.1% and -1.35% | [3] -6.9% and -12.2% | [4] 0.15% and 9.9% | [5] 5.6% and -4.05% | [6] -5.05% and -6.25%

NC(=O)N/N=C/C=C/c1ccccc1
inactive: [1] 18.4% and -1.3% | [2] 12.7% and 3.1% | [3] 6.85% and -6.75% | [4] 7.55% and -20.4% | [5] -0.4% and -14.1% | [6] 5.05% and 6.95%

C=CCC(N)C(=O)O (configuration not stated)
inactive: [1] -11.9% and -1% | [2] -20.6% and -4.45% | [3] 4.95% and -1.85% | [4] 13.5% and 2.3% | [5] -10.6% and 8.3% | [6] -1.7% and -3%

COC(=O)C(C)NC(=O)c1c2nc3c(C(=O)NC(C)C(=O)OC)ccc(C)c3oc-2c(C)c(=O)c1N (configuration not stated)
inactive: [1] 2.9% and 13.8% | [2] 14.7% and -7.2% | [3] 0.1% and -14.9% | [4] 22% and 15% | [5] 7.25% and -4.65% | [6] 29.1% and -4.85%

CCOC(=O)C1CN(C)CC(c2ccccc2)C1=O (configuration not stated)
inactive: [1] 12.3% and -8.7% | [2] 14.9% and 1% | [3] 16.1% and -3.5% | [4] -10.4% and -25.1% | [5] 9.25% and -4.45% | [6] 11.1% and 5.6%

Nc1ccc(O)c2c1C(=O)c1c(O)ccc(N)c1C2=O
inactive: [1] 59.8% and 13.4% | [2] 11.4% and -13.4% | [3] 16.4% and -0.55% | [4] -16.1% and -0.65% | [5] 43.2% and 8.25% | [6] 42.1% and 11.8%

CC(C)CC(NC(=O)COc1ccccc1Cl)C(=O)O (configuration not stated)
inactive: [1] -9.6% and 5.05% | [2] 15.5% and 14.3% | [3] 3.4% and 6.9% | [4] -11.8% and -9.2% | [5] 1.25% and 7.15% | [6] -8.75% and -13.3%

COc1ccc(COC(=O)NCC(=O)NC(C)C(=O)NC(Cc2ccccc2)C(=O)OCc2ccccc2)cc1 (configuration not stated)
inactive: [1] -6.5% and 3.15% | [2] -10.4% and -13.6% | [3] -14.9% and -1.9% | [4] -21.1% and -17.6% | [5] -0.7% and 1.65% | [6] 4.25% and 6.25%

NC(=O)CC(N)C(=O)O (configuration not stated)
inactive: [1] -4.4% and -5.3% | [2] -30.1% and -1.65% | [3] -10.8% and -4.4% | [4] -1% and 11.7% | [5] 1.5% and -13.7% | [6] 0.7% and 2.65%

CC1CCOS(=O)O1 (configuration not stated)
inactive: [1] 6.55% and -13.5% | [2] -15% and 6.9% | [3] 19.1% and -9.65% | [4] 12.1% and 11.6% | [5] -4.45% and 7.7% | [6] 18.2% and -7%

COc1ccc(-c2nc(SC3OC(COC(C)=O)C(OC(C)=O)C(OC(C)=O)C3OC(C)=O)n(C3OC(COC(C)=O)C(OC(C)=O)C(OC(C)=O)C3OC(C)=O)c(=O)c2C#N)cc1 (configuration not stated)
inactive: [1] 11.2% and -3.9% | [2] 8.85% and -1% | [3] 22.4% and 18.1% | [4] -6.15% and -19.5% | [5] 3.35% and 14.9% | [6] -12.7% and -3.55%

Cc1ccc(CCO)cc1
inactive: [1] 2.3% and 2.65% | [2] 0.95% and 2.6% | [3] 6.95% and -28.1% | [4] 0.5% and -47.2% | [5] -4.9% and -6.4% | [6] -2.75% and 0.35%

CC(CCC(=O)O)(c1ccc(O)cc1)c1ccc(O)cc1
inactive: [1] 10.4% and -8.8% | [2] -0.85% and -15.6% | [3] -12.8% and -51.6% | [4] -44.4% and -33.4% | [5] -2.7% and -17.2% | [6] 22.8% and -15.6%

COc1ccc(C2c3cc(OC)c(OC)cc3CC(C(=O)O)C2C(=O)N(C)C)cc1OC (configuration not stated)
inactive: [1] -2.05% and -30.2% | [2] 8% and -4.6% | [3] 35.3% and -0.15% | [4] 26.6% and 10.1% | [5] 4.7% and -4% | [6] 13.1% and 1.9%

Source: PubChem BioAssay (NCI)
